Measured values taken from the supplement of paper PMC3334620.
Whole data set: some 33,000 sequences, median “E-score (-0.5 to 0.5)” near -0.053, cut for the highest 2% near 0.37. The sample holds the highest values, similar sequences and a random draw of the others, so the mix is not that of the screen.

Molecular target: Hap1 (UniProt P0CE41)
Experiment: PBM E-score (8-mer binding enrichment) (E-score (-0.5 to 0.5)); higher = stronger / more preferred TF binding
Conditions: protein concentration: 200 nM; construct: GST-DNA-binding domain
Method: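 Universal 'all 10-mer' protein binding microarrays (Agilent AMADID 015681) probed with GST-tagged S. cerevisiae TFs (full-length or DBD) made by in vitro transcription/translation (PURExpress), about 100-200 nM. Bound TF was detected with fluorescent anti-GST. Each ungapped 8-mer (which stands for itself and its reverse complement) is scored by the PBM enrichment score (E-score), a modified Wilcoxon-Mann-Whitney statistic from -0.5 to +0.5, computed with the Universal PBM Analysis Suite. Scale: above 0.35 generally sequence-specific binding.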

Sequence of UniProt P0CE41 (P0CE41 whole entry): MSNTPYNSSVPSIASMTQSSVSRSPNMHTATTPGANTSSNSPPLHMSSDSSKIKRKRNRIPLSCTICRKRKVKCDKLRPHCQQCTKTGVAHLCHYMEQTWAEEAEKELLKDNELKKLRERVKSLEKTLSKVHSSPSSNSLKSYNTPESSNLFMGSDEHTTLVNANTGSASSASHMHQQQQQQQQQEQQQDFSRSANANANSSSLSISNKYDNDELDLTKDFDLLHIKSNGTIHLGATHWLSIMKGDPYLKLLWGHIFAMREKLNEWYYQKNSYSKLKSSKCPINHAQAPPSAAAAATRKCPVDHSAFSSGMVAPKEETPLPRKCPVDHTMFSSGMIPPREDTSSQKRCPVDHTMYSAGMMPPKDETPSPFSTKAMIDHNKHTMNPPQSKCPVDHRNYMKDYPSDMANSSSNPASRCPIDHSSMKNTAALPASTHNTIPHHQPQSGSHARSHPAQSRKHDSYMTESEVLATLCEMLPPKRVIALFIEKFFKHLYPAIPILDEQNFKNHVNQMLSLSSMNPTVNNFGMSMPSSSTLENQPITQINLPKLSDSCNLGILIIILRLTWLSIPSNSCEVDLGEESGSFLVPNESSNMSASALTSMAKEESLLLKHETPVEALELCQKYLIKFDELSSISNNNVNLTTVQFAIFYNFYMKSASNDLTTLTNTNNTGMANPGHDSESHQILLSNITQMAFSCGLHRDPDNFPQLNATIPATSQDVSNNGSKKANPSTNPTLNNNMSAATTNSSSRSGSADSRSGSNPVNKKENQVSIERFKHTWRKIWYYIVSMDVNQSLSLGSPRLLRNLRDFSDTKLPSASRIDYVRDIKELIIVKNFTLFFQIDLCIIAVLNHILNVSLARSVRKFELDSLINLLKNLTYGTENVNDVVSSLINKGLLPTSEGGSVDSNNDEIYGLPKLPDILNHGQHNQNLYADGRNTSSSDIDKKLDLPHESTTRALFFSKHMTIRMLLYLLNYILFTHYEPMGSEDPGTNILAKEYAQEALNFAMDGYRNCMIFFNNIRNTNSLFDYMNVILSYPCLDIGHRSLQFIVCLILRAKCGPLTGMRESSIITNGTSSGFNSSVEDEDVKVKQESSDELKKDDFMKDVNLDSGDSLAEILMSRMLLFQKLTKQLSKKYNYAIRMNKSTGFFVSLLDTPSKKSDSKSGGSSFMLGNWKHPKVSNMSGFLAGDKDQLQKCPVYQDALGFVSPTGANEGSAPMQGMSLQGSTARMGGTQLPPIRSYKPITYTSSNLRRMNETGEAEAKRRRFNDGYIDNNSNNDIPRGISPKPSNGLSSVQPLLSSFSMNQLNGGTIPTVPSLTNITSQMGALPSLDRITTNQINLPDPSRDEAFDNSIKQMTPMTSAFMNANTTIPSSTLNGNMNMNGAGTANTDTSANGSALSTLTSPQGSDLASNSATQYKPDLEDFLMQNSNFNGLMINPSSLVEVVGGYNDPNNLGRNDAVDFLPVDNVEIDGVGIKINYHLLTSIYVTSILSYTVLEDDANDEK

Row | Sequence | PBM E-score
1 | AATTTCCG | 0.437
2 | ACGCTCGA | -0.125
3 | AATGGTGT | -0.0527
4 | GGCGCCGA | 0.313
5 | GCGGAGCA | 0.211
6 | CCCGTCTA | -0.0612
7 | GGGAAATA | 0.13
8 | CACGCTAA | -0.0232
9 | ACACTAGA | -0.095
10 | CCCGAGGA | 0.192
11 | AAGACCGT | 0.0453
12 | GCTCGAGC | 0.0114
13 | CCGAAAAA | 0.398
14 | ACGCGAAA | -0.00838
15 | CCGGTCCA | 0.237
16 | CGCGGCCG | 0.27
17 | ACGGACAC | 0.278
18 | GCCCCATA | -0.00491
19 | CATCGGAG | 0.292
20 | GCCACTAC | -0.042
21 | AACGGAAA | 0.385
22 | AATCCCCG | 0.403
23 | CATCGGGA | 0.223
24 | TGCTCAAA | -0.145
25 | GGTCCGTA | 0.329

Row | Sequence | PBM E-score
26 | AACCGAGC | 0.371
27 | AAGTCCAG | -0.056
28 | AACGCGGG | 0.267
29 | CGTTCGGA | 0.412
30 | ATGACGAG | -0.168
31 | TCTGTGAA | -0.101
32 | AGTCCTAT | -0.0943
33 | GACGGACA | 0.325
34 | CCTCGGAG | 0.394
35 | CCTATAGA | -0.198
36 | CCTCTAAG | -0.337
37 | GGCGGAGA | 0.36
38 | CATCGAGG | -0.23
39 | CACCGATG | 0.196
40 | CCGCGGAA | 0.317
41 | GACGGAGA | 0.318
42 | GCGGCAAA | 0.202
43 | AACGGACA | 0.369
44 | GTCGAAAA | -0.0295
45 | AAGATGGG | -0.126
46 | GGAGTTAC | 0.393
47 | CTTTCGTA | -0.158
48 | CGCATCCA | -0.0122
49 | CCCGAAAC | 0.208
50 | AACGCGCG | 0.13

Row | Sequence | PBM E-score
51 | ACAAACGA | -0.145
52 | CATAGAAG | -0.0619
53 | ATCCGAAC | 0.355
54 | GGTAGTTA | 0.0824
55 | CACCACCC | 0.106
56 | ATACCGCG | 0.21
57 | AATTTCCC | 0.06
58 | GACCGGGC | 0.331
59 | CCGACCGC | 0.181
60 | ATGGGAGA | -0.315
61 | CATCTCCA | -0.0795
62 | CACTGACG | -0.147
63 | ATTCCGTC | 0.213
64 | CTCCGACC | 0.359
65 | ATCCTCAC | -0.103
66 | GAGGGAGC | -0.175
67 | ACGGAAAG | 0.232
68 | CCTTCGGA | 0.364
69 | TTACCAAA | -0.0884
70 | CGGACTAA | 0.411
71 | GTCCGAGA | 0.437
72 | GATATATC | 0.373
73 | ATTACCGC | 0.274
74 | AGGAGTTC | -0.143
75 | CTTCGGGC | 0.208

Row | Sequence | PBM E-score
76 | ACCGGCCA | 0.284
77 | CAGTTCGA | -0.156
78 | ACGGGCCA | 0.226
79 | ATATCCCG | 0.286
80 | CACGGATA | 0.298
81 | CTGATTTC | -0.0451
82 | ACGATATC | 0.0796
83 | ACGCCCGA | 0.371
84 | ATGCACAT | -0.225
85 | CTTCGGAC | 0.406
86 | ACACCGGT | 0.359
87 | GGTCCAAC | 0.13
88 | CAGGACGC | -0.246
89 | ACAAAAGC | 0.0095
90 | CCGGAGGC | 0.286
91 | GCCGAGGA | 0.294
92 | CCCCGGAG | 0.393
93 | AATTCCGC | 0.336
94 | ACATCGCA | -0.0398
95 | ACCGGACT | 0.408
96 | GAAACAGC | 0.0614
97 | GTACCGTA | 0.0486
98 | GCTTTTAC | 0.14
99 | GAAAGAGC | -0.138
100 | ATTCGGCA | 0.224

Row | Sequence | PBM E-score
101 | GGGTCGTA | 0.0749
102 | GGTTCGAA | 0.00151
103 | AAATCGGC | 0.303
104 | GCTTGACA | -0.139
105 | CCGCCCGA | 0.37
106 | CGGAGTAA | 0.37
107 | ACCGGAGG | 0.399
108 | AGATAAGC | -0.0608
109 | ACAGATCA | -0.0146
110 | CAAGTTCC | 0.124
111 | CCGCCGCC | 0.193
112 | GCTCTACA | -0.124
113 | GAAAATCC | 0.167
114 | AAAGTAAG | -0.163
115 | ACTCCGAG | 0.401
116 | CTGCTGGA | -0.231
117 | GCCGGGAC | 0.185
118 | CGGCATTA | 0.459
119 | TCCGATAA | 0.45
120 | ATTTCGGA | 0.415
121 | ACAGGAAT | -0.135
122 | CTTCTAGA | -0.156
123 | ACGAGATC | -0.15
124 | CGCCGAGA | 0.37
125 | ATTCCCGG | 0.395

Row | Sequence | PBM E-score
126 | ATGAAACG | -0.0187
127 | AATCGCCG | 0.395
128 | CACGTCGG | 0.28
129 | GGCCGTTA | 0.333
130 | CGACCTTC | 0.0839
131 | CGCCCGGA | 0.4
132 | CGGCGGTA | 0.428
133 | ACGGATTA | 0.142
134 | TACGGTGA | 0.0448
135 | ACCTCGTA | -0.0139
136 | CAGCGGAA | 0.139
137 | ACCAGTGA | -0.18
138 | ATCGGAGG | 0.227
139 | CCAGGCCC | -0.0511
140 | GCCCGGGC | 0.434
141 | AGTCCGCC | 0.292
142 | AGCCGGGC | 0.173
143 | ATTCGGCC | 0.375
144 | AAATTGAG | -0.0939
145 | CGGCGTTC | 0.235
146 | CACCGGGA | 0.261
147 | ACTCGGAT | 0.311
148 | ACCGGCGT | 0.282
149 | CGAAATAA | 0.182
150 | ATAACTCA | -0.0521

Row | Sequence | PBM E-score
151 | AATCCGAG | 0.338
152 | GATATGCA | 0.0359
153 | AACGATAC | -0.2
154 | ACACCCGA | 0.305
155 | CCCGGTCA | 0.262
156 | ACGCCCGG | 0.377
157 | ACAGGCTG | -0.256
158 | GCTAGGGA | -0.228
159 | GTGCTTTA | -0.0684
160 | CCGAAAAC | 0.379
161 | TACGCCGA | 0.301
162 | AATACCGC | 0.304
163 | AGCCGGCC | 0.354
164 | ACCTCGAA | -0.135
165 | GAACGGAA | 0.282
166 | GTCCGGCA | 0.35
167 | GACCCCGC | 0.134
168 | CGGGGTTC | 0.211
169 | GACGGAAC | 0.174
170 | CTGGTGAC | -0.288
171 | ATAACCAA | -0.182
172 | CAAGGGGA | -0.0784
